{"source": "paper PMC5540273", "about": "(PLoS ONE, 2017);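 note: KINOMEscan kinase panel screen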", "details_in_all_cases": "concentration: 1 μM, replicates: in singlicate; n = 1", "key": {"[1]": {"tested_on": "CDKL2"}, "[2]": {"tested_on": "CDKL3"}, "[3]": {"tested_on": "CDKL5"}, "[4]": {"tested_on": "CHEK1"}, "[5]": {"tested_on": "CHEK2"}, "[6]": {"tested_on": "CIT"}, "[7]": {"tested_on": "CLK1"}, "[8]": {"tested_on": "CLK2"}, "[9]": {"tested_on": "CLK3"}, "[10]": {"tested_on": "CLK4"}}, "data": [{"molecule": "Clc1cccc(-c2nc(Nc3ccncc3)c3ccccc3n2)c1", "note": "[GW873004]", "values": [{"measurement": "%Inh", "setting": "[1]", "result": 35, "unit": "%"}, {"measurement": "%Inh", "setting": "[2]", "result": 13, "unit": "%"}, {"measurement": "%Inh", "setting": "[3]", "result": 3, "unit": "%"}, {"measurement": "%Inh", "setting": "[4]", "result": 0, "unit": "%"}, {"measurement": "%Inh", "setting": "[5]", "result": 0, "unit": "%"}, {"measurement": "%Inh", "setting": "[6]", "result": 57, "unit": "%"}, {"measurement": "%Inh", "setting": "[7]", "result": 14, "unit": "%"}, {"measurement": "%Inh", "setting": "[8]", "result": 0, "unit": "%"}, {"measurement": "%Inh", "setting": "[9]", "result": 35, "unit": "%"}, {"measurement": "%Inh", "setting": "[10]", "result": 52, "unit": "%"}]}, {"molecule": "CCC(CC)(CC)n1cnc2c(N)ncnc21", "note": "[SKF-97620]", "values": [{"measurement": "%Inh", "setting": "[1]", "result": 0, "unit": "%"}, {"measurement": "%Inh", "setting": "[2]", "result": 0, "unit": "%"}, {"measurement": "%Inh", "setting": "[3]", "result": 23, "unit": "%"}, {"measurement": "%Inh", "setting": "[4]", "result": 0, "unit": "%"}, {"measurement": "%Inh", "setting": "[5]", "result": 0, "unit": "%"}, {"measurement": "%Inh", "setting": "[6]", "result": 13, "unit": "%"}, {"measurement": "%Inh", "setting": "[7]", "result": 0, "unit": "%"}, {"measurement": "%Inh", "setting": "[8]", "result": 0, "unit": "%"}, {"measurement": "%Inh", "setting": "[9]", "result": 6, "unit": "%"}, {"measurement": "%Inh", "setting": "[10]", "result": 16, "unit": "%"}]}, {"molecule": "Cl.Cn1ccc(-c2cccc(Nc3ccnc4cc(-c5nccs5)ccc34)c2)n1", "note": "[GW525701]", "values": [{"measurement": "%Inh", "setting": "[1]", "result": 61, "unit": "%"}, {"measurement": "%Inh", "setting": "[2]", "result": 0, "unit": "%"}, {"measurement": "%Inh", "setting": "[3]", "result": 0, "unit": "%"}, {"measurement": "%Inh", "setting": "[4]", "result": 24, "unit": "%"}, {"measurement": "%Inh", "setting": "[5]", "result": 0, "unit": "%"}, {"measurement": "%Inh", "setting": "[6]", "result": 3, "unit": "%"}, {"measurement": "%Inh", "setting": "[7]", "result": 1, "unit": "%"}, {"measurement": "%Inh", "setting": "[8]", "result": 0, "unit": "%"}, {"measurement": "%Inh", "setting": "[9]", "result": 0, "unit": "%"}, {"measurement": "%Inh", "setting": "[10]", "result": 37, "unit": "%"}]}, {"molecule": "CC(=O)Nc1n[nH]c2ncc(-c3ccccc3)cc12", "note": "[SB-548492]", "values": [{"measurement": "%Inh", "setting": "[1]", "result": 6, "unit": "%"}, {"measurement": "%Inh", "setting": "[2]", "result": 0, "unit": "%"}, {"measurement": "%Inh", "setting": "[3]", "result": 0, "unit": "%"}, {"measurement": "%Inh", "setting": "[4]", "result": 0, "unit": "%"}, {"measurement": "%Inh", "setting": "[5]", "result": 1, "unit": "%"}, {"measurement": "%Inh", "setting": "[6]", "result": 4, "unit": "%"}, {"measurement": "%Inh", "setting": "[7]", "result": 41, "unit": "%"}, {"measurement": "%Inh", "setting": "[8]", "result": 19, "unit": "%"}, {"measurement": "%Inh", "setting": "[9]", "result": 32, "unit": "%"}, {"measurement": "%Inh", "setting": "[10]", "result": 27, "unit": "%"}]}, {"molecule": "COC(=O)c1c(-c2ccccc2)c2cc(Cl)ccc2c(=O)n1Cc1ccc(S(C)(=O)=O)cc1", "values": [{"measurement": "%Inh", "setting": "[1]", "result": 0, "unit": "%"}, {"measurement": "%Inh", "setting": "[2]", "result": 0, "unit": "%"}, {"measurement": "%Inh", "setting": "[3]", "result": 33, "unit": "%"}, {"measurement": "%Inh", "setting": "[4]", "result": 0, "unit": "%"}, {"measurement": "%Inh", "setting": "[5]", "result": 10, "unit": "%"}, {"measurement": "%Inh", "setting": "[6]", "result": 4, "unit": "%"}, {"measurement": "%Inh", "setting": "[7]", "result": 3, "unit": "%"}, {"measurement": "%Inh", "setting": "[8]", "result": 0, "unit": "%"}, {"measurement": "%Inh", "setting": "[9]", "result": 10, "unit": "%"}, {"measurement": "%Inh", "setting": "[10]", "result": 10, "unit": "%"}]}, {"molecule": "Cc1cc(N2CCC(NS(=O)(=O)c3ccc(F)cc3)CC2)nc(Nc2cccc(C#N)c2)n1.O=C(O)C(F)(F)F", "note": "[GSK1653537]", "values": [{"measurement": "%Inh", "setting": "[1]", "result": 24, "unit": "%"}, {"measurement": "%Inh", "setting": "[2]", "result": 0, "unit": "%"}, {"measurement": "%Inh", "setting": "[3]", "result": 0, "unit": "%"}, {"measurement": "%Inh", "setting": "[4]", "result": 4, "unit": "%"}, {"measurement": "%Inh", "setting": "[5]", "result": 0, "unit": "%"}, {"measurement": "%Inh", "setting": "[6]", "result": 0, "unit": "%"}, {"measurement": "%Inh", "setting": "[7]", "result": 14, "unit": "%"}, {"measurement": "%Inh", "setting": "[8]", "result": 0, "unit": "%"}, {"measurement": "%Inh", "setting": "[9]", "result": 0, "unit": "%"}, {"measurement": "%Inh", "setting": "[10]", "result": 25, "unit": "%"}]}, {"molecule": "FC(F)(F)c1ccc(-c2nn3ncccc3c2-c2ccnc(Nc3cccc(C(F)(F)F)c3)n2)cc1", "note": "[GW828205]", "values": [{"measurement": "%Inh", "setting": "[1]", "result": 0, "unit": "%"}, {"measurement": "%Inh", "setting": "[2]", "result": 0, "unit": "%"}, {"measurement": "%Inh", "setting": "[3]", "result": 0, "unit": "%"}, {"measurement": "%Inh", "setting": "[4]", "result": 0, "unit": "%"}, {"measurement": "%Inh", "setting": "[5]", "result": 0, "unit": "%"}, {"measurement": "%Inh", "setting": "[6]", "result": 16, "unit": "%"}, {"measurement": "%Inh", "setting": "[7]", "result": 4, "unit": "%"}, {"measurement": "%Inh", "setting": "[8]", "result": 0, "unit": "%"}, {"measurement": "%Inh", "setting": "[9]", "result": 0, "unit": "%"}, {"measurement": "%Inh", "setting": "[10]", "result": 0, "unit": "%"}]}, {"molecule": "Oc1ccc2ncnc(Nc3ccc(OCc4ccccc4)cc3)c2c1", "note": "[GI262866]", "values": [{"measurement": "%Inh", "setting": "[1]", "result": 0, "unit": "%"}, {"measurement": "%Inh", "setting": "[2]", "result": 0, "unit": "%"}, {"measurement": "%Inh", "setting": "[3]", "result": 7, "unit": "%"}, {"measurement": "%Inh", "setting": "[4]", "result": 8, "unit": "%"}, {"measurement": "%Inh", "setting": "[5]", "result": 23, "unit": "%"}, {"measurement": "%Inh", "setting": "[6]", "result": 0, "unit": "%"}, {"measurement": "%Inh", "setting": "[7]", "result": 37, "unit": "%"}, {"measurement": "%Inh", "setting": "[8]", "result": 0, "unit": "%"}, {"measurement": "%Inh", "setting": "[9]", "result": 21, "unit": "%"}, {"measurement": "%Inh", "setting": "[10]", "result": 19, "unit": "%"}]}, {"molecule": "Nc1nc(-c2ccccn2)c(-c2ccnc3ccccc23)s1", "note": "[GW548057]", "values": [{"measurement": "%Inh", "setting": "[1]", "result": 24, "unit": "%"}, {"measurement": "%Inh", "setting": "[2]", "result": 0, "unit": "%"}, {"measurement": "%Inh", "setting": "[3]", "result": 0, "unit": "%"}, {"measurement": "%Inh", "setting": "[4]", "result": 0, "unit": "%"}, {"measurement": "%Inh", "setting": "[5]", "result": 46, "unit": "%"}, {"measurement": "%Inh", "setting": "[6]", "result": 6, "unit": "%"}, {"measurement": "%Inh", "setting": "[7]", "result": 14, "unit": "%"}, {"measurement": "%Inh", "setting": "[8]", "result": 16, "unit": "%"}, {"measurement": "%Inh", "setting": "[9]", "result": 30, "unit": "%"}, {"measurement": "%Inh", "setting": "[10]", "result": 40, "unit": "%"}]}, {"molecule": "N#Cc1ccc(Oc2ccc(Nc3ncnc4cc[nH]c34)cc2Cl)cc1", "values": [{"measurement": "%Inh", "setting": "[1]", "result": 15, "unit": "%"}, {"measurement": "%Inh", "setting": "[2]", "result": 3, "unit": "%"}, {"measurement": "%Inh", "setting": "[3]", "result": 14, "unit": "%"}, {"measurement": "%Inh", "setting": "[4]", "result": 4, "unit": "%"}, {"measurement": "%Inh", "setting": "[5]", "result": 19, "unit": "%"}, {"measurement": "%Inh", "setting": "[6]", "result": 22, "unit": "%"}, {"measurement": "%Inh", "setting": "[7]", "result": 25, "unit": "%"}, {"measurement": "%Inh", "setting": "[8]", "result": 19, "unit": "%"}, {"measurement": "%Inh", "setting": "[9]", "result": 3, "unit": "%"}, {"measurement": "%Inh", "setting": "[10]", "result": 21, "unit": "%"}]}, {"molecule": "Fc1ccc(Nc2nccc(-c3c(-c4ccc(Cl)cc4)nn4ncccc34)n2)cc1F", "note": "[GW829058]", "values": [{"measurement": "%Inh", "setting": "[1]", "result": 22, "unit": "%"}, {"measurement": "%Inh", "setting": "[2]", "result": 21, "unit": "%"}, {"measurement": "%Inh", "setting": "[3]", "result": 23, "unit": "%"}, {"measurement": "%Inh", "setting": "[4]", "result": 12, "unit": "%"}, {"measurement": "%Inh", "setting": "[5]", "result": 1, "unit": "%"}, {"measurement": "%Inh", "setting": "[6]", "result": 0, "unit": "%"}, {"measurement": "%Inh", "setting": "[7]", "result": 0, "unit": "%"}, {"measurement": "%Inh", "setting": "[8]", "result": 10, "unit": "%"}, {"measurement": "%Inh", "setting": "[9]", "result": 10, "unit": "%"}, {"measurement": "%Inh", "setting": "[10]", "result": 5, "unit": "%"}]}]}
